# Assay results: PubChem BioAssay AID485313 (National Center for Advancing Translational Sciences (NCATS), 2010)
# The campaign covered roughly 320,000 compounds. About 7,600 (2.4%) were called active. Another 3% or so got no clear call; they are omitted. Calls follow the shape of the dose curve; as a rule, active = well fitted activation curve with a large enough effect; inconclusive = small, poorly fitted or top-dose-only effect; inactive = no such curve, though single readings can be large or run the other way. The list comes from a sample in which actives are over-represented; it also holds similar structures and randomly drawn compounds. A call without a number means that no potency is given here.
# Experiment: qHTS Assay for NPC1 Promoter Activators; also: nearly all actives have a fitted effect of over 60% in size;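 as to activation: reporter is driven by a mutant NPC1 promoter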
# Conditions: Huh7 NPC1 promoter luciferase reporter, 24 h; series mostly up to 9.22 µM
# Procedure, shortened: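 In 1536-well qHTS, Huh7 cells harboring an NPC1 promoter–luciferase construct received compound for 24 h; activation was quantified by luminescence following luciferase reagent addition.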
# Potency is read from the fitted curve at half-maximal effect.
row,Compound,Potency
1,CC1(C)O[C@@H]2[C@H](O1)[C@@H](COS(=O)(=O)O)O[C@H]2n1cnc2c(=O)[nH]cnc21,inactive
2,COc1ccc(CNC(=O)c2cc(=O)c3c(C)cc(C)cc3o2)cc1,inactive
3,Cc1ccc(S(=O)(=O)N(CC(=O)Nc2cccc([N+](=O)[O-])c2)Cc2ccc(Cl)cc2)cc1,inactive
4,O=C(Cn1c(-c2cncs2)nc2ccccc21)NC1CCCC1,inactive
5,C=CCC1(CC=C)CCCN1C(=O)c1cc(COc2ccc(-n3cncn3)cc2)on1,inactive
6,Cc1nnc(SCc2nc3ccccc3nc2C)s1,inactive
7,O=C(Nc1ccccc1)Nc1nc2ccccc2s1,2.82 µM (active)
8,CN(Cc1nc2ccccc2s1)C(=O)c1ccc(F)cc1,inactive
9,Nc1nnc(SCC(=O)NCC(=O)Nc2ccc(F)c(F)c2F)s1,inactive
10,O=C(CSc1nc2[nH]c(=O)[nH]c(=O)c2s1)Nc1cccc(F)c1,inactive
11,O=C(COC(=O)C1CC2CCCC(C1)C2=O)NC(=O)c1ccccc1 (centres undefined),inactive
12,COc1ccc(CN2C(=O)C(C)S/C2=N/N=C/c2ccco2)cc1 (centres undefined),3.16 µM (active)
13,O=C(Nc1ccon1)c1cccc(Cl)c1,inactive
14,CCN(CC)C(=O)N(CC)Cc1ccccc1,inactive
15,COc1ccc(C(=O)/C=C/Nc2ccccn2)cc1,0.1 µM (active)
16,O=C(Nc1ccn(Cc2ccccc2)n1)c1cccc(F)c1,3.98 µM (active)
17,CN(CC(=O)NC(=O)Nc1ccccc1F)Cc1ccccc1,inactive
18,CC(C)(C)C(=O)CSc1ccc(S(=O)(=O)N2CCCC2)cn1,inactive
19,Cc1cc(C#N)c(SCC(N)=O)nc1-c1ccc(F)cc1,inactive
20,Cc1ccc(C(=O)OCc2nc(N)nc(Nc3ccccc3C)n2)cc1,inactive
21,CCOC(=O)CC1(NC(=O)c2cc(COc3cncc(Cl)c3)on2)CCCCC1,inactive
22,CCC(=O)Nc1ccc(C(=O)Nc2cccc(OC)c2)cc1,inactive
23,Cn1nc(-c2ccccc2)c(-c2nc(-c3ccc(Cl)cc3)no2)c1Cl,inactive
24,CC(NC(=O)c1ccc(S(=O)(=O)Nc2ccccc2)cc1)c1ccc(S(N)(=O)=O)cc1 (centres undefined),inactive
25,O=C(CN1CCCSc2ccccc21)N1CCN(S(=O)(=O)c2cccc(F)c2)CC1,inactive
26,CCCc1nc2ccccc2c(=O)n1NC(=O)c1c(O)c2ccccc2[nH]c1=O,inactive
27,C=CCn1c(SCC(=O)NC(=O)Cc2ccccc2)nc2ccccc2c1=O,inactive
28,N#Cc1ccccc1S(=O)(=O)N1CCN(C(=O)c2cc(-c3ccccc3)nn2-c2ccccc2)CC1,inactive
29,Cc1ccccc1OCC(=O)Nc1ccc2c(c1)ncn2C,6.31 µM (active)
